# Measured values taken from article PMC4552634, “A New Set of Chemical Starting Points with Plasmodium falciparum Transmission-Blocking Potential for Antimalarial Drug Discovery” (PLoS ONE, 2015).
# The campaign covered roughly 13,000 compounds. About 3,200 (25%) showed an effect of 50% or more. The list shows a part of the results.
# Tested on: P. falciparum stage V gametocytes
# Parameters: BacTiter-Glo ATP luminescence viability of purified stage V gametocytes in 384-well plates, per cent inhibition versus DMSO
# Conditions: 48 h, 5 µM; inhibitor
row,SMILES,% Inhibition [%]
1,CCC1=C(C[C@H]2NCCc3cc(OC)c(OC)cc32)C[C@H]2c3cc(OC)c(OC)cc3CCN2C1 [TCMDC-131825],95.62
2,CCN(CCCN1CCCCC1)c1cc(C)nc(Nc2cc(C(F)(F)F)ccc2C)n1 [TCMDC-132448],19.94
3,N=C(N=C(NCCCCCCNC(=NC(=N)NCc1ccc(Cl)c(Cl)c1)N1CCCCC1)N1CCCCC1)NCc1ccc(Cl)c(Cl)c1 [TCMDC-131816],118.5
4,COc1ccc2nc(C)cc(NC3Cc4ccccc4C3)c2c1.Cl [TCMDC-138978],40.25
5,CC1CN(c2cnn(Cc3ccc(NC(=O)Nc4ccc(-c5ccccc5)cc4)cc3)c(=O)c2Cl)CC(C)N1 (stereo not drawn) [TCMDC-141940],80.37
6,N=C1NC(=O)C(=Cc2cn(-c3ccccc3)nc2-c2cccc(S(=O)(=O)N3CCCC3)c2)S1 [TCMDC-123756],0.418
7,O=C(CSc1n[nH]c(=O)n1Cc1ccccc1)Nc1ccccc1-c1ccccc1 [TCMDC-123557],0.01985
8,O=C(O)c1ccc(OCOCOc2ccc(C(=O)O)c(O)c2)cc1O [TCMDC-131764],13.72
9,COc1cc(NC(=O)c2sc(-c3ccc(Cl)cc3)cc2NC(=O)CN2CC[C@@H](O)C2)ccc1OCCN1CCCC1 [TCMDC-135380],114.3
10,CN(/N=C/c1ccc(Cl)cc1)c1nc(NCCc2ccc(O)cc2)nc(N2CCNCC2)n1 [TCMDC-138544],44.17
11,Cc1c(CC(=O)NCCC2CCN(CCCCCNC(=O)/C=C/c3ccc(Cl)c(Cl)c3)CC2)sc2ccc(Cl)cc12 [TCMDC-140008],19.89
12,COc1ccc2nccc([C@@H](O)CN3CCC(NCCOc4ccc(F)cc4[N+](=O)[O-])CC3)c2c1 [TCMDC-140659],-1.987
13,NC(N)=Nc1nc(-c2cccc(NC(=O)C(F)(F)F)c2)cs1 [TCMDC-137441],-3.219
14,C=CCn1c(Sc2ccc(C#N)c([N+](=O)[O-])c2)nnc1-c1cc(OC)cc(OC)c1 [TCMDC-135590],71.82
15,O=C(Cn1c(CCc2cccc(F)c2F)cc(=O)c2ccccc21)N(CCN1CCCCC1)Cc1ccc(-c2ccc(C(F)(F)F)cc2)cc1 [TCMDC-141142],-28.19
16,Cc1ccccc1C1CCN(C2CCC(NC(=O)c3ccc(-c4cccs4)s3)CC2)CC1 (stereo not drawn) [TCMDC-134105],-3.744
17,CN=C(NC)c1cccc(NC(=O)C=Cc2ccc(C=CC(=O)Nc3cccc(C(=NC)NC)c3)cc2)c1 [TCMDC-137213],18.83
18,CCOC(=O)NCCSC(C)(C)[C@H](NC(=O)[C@H](Cc1cc2ccccc2s1)[C@H](CC)N(O)C=O)C(=O)Nc1nccs1 [TCMDC-137792],7.703
19,C=CCc1cc(Br)ccc1OCCCOc1c(N)nc(N)nc1N [TCMDC-131367],16.05
20,O=c1[nH]c2ccc(Nc3nccc(NCCc4ccccc4)n3)cc2[nH]1 [TCMDC-136805],-64.58
21,CC(=O)Nc1ccc(CCNC(C)Cc2ccc(C(=O)Nc3ccc(CC(C)NCCc4cccc(Cl)c4)cc3)cc2)cc1 (stereo not drawn) [TCMDC-139828],108.3
22,O=C(O)C(F)(F)F.OCC1CCN(Cc2ccc(-c3ccc(-c4nc5cc(F)ccc5[nH]4)cc3)cc2)CC1 [TCMDC-133125],29.73
23,CCCCCCCN(Cc1ccc(OC(C)(C)C(=O)OCC)cc1)C(=O)Nc1ccccc1OC(F)(F)F [TCMDC-131918],45.53
24,CO/C(=C\C=C\c1cc2cc(Cl)c(Cl)cc2[nH]1)C(=O)NCCCN1CCCC[C@@H]1C [TCMDC-139059],70.67

row,SMILES,% Inhibition [%]
1,CC(C)C[C@H](NC(=O)c1ccc(OCCN2CCOCC2)cc1)C(=O)N[C@H](/C=N/N1CCNC1=O)CCc1ccccc1 [TCMDC-136156],19.17
2,CCC1(C)N=C(N)N=C(N)N1c1ccc(Cl)cc1 (stereo not drawn) [TCMDC-132039],4.957
3,N#Cc1ccc2c(c1)CCN(CCC1CCC(NC(=O)/C=C/c3cccc4ccccc34)CC1)CC2 (stereo not drawn) [TCMDC-139777],-39.21
4,CC(=NNC(N)=O)C1=C(O)C(c2ccccc2)N(C2CCCCC2)C1=O (stereo not drawn) [TCMDC-131672],-9.176
5,CC[C@H](N=C(Nc1ccc(C#N)cc1O)Nc1cccc(Cl)c1Cl)c1ccccc1 [TCMDC-140225],74.86
6,Fc1ccc(NC(=S)NCCc2ccccc2)cc1 [TCMDC-123847],-9.114
7,CNCCNCc1cccc(-c2ccc(-c3nc4cccc(C)c4[nH]3)s2)c1.O=C(O)C(F)(F)F [TCMDC-132835],98.35
8,O=C(Nc1ccc2nccc(N3CCN4CCC[C@H]4C3)c2c1)c1ccc(Cl)c(Cl)c1 [TCMDC-139628],19.58
9,CN(C)CCN(Cc1ccccc1-c1ccc(CNCCc2ccccc2)cc1)C(=O)c1ccccc1 [TCMDC-140532],112.9
10,Oc1ccc(-c2nc3c(N4CCN(Cc5ccccc5)CC4)cccc3n2C2CCNCC2)cc1 [TCMDC-132125],4.567
11,CCCC(C)NC(=O)/C=C/c1ccccc1-c1cccc(OC)c1 (stereo not drawn) [TCMDC-136229],-11.68
12,CC1CCC(C[C@@H](C(=O)N[C@H](C(=O)Nc2nccs2)[C@@H](C)O)[C@H](CCC(F)(F)F)N(O)C=O)CC1 (stereo partly drawn) [TCMDC-138352],2.054
13,O=C(c1ccc(O)c(-c2cc(Cl)cc(Cl)c2)c1)N1CCCC1 [TCMDC-140161],-10.57
14,Cc1cccc(Nc2nc3nonc3nc2Nc2cccc(Cl)c2Cl)c1C [TCMDC-125806],15.39
15,CCc1c(C(=O)NC2CCC(N3CCC(c4ccccc4OC)CC3)CC2)[nH]c2ccc(Br)cc12 (stereo not drawn) [TCMDC-133499],-52.27
16,Cc1ccccc1C1CCN(C2CCC(NC(=O)c3ccc(-c4ccccc4)s3)CC2)CC1 (stereo not drawn) [TCMDC-134113],-48.7
17,O=C(NCCNc1ccnc(NCc2ccc(F)cc2)n1)c1cc2ccccc2s1 [TCMDC-133646],-28.02
18,CCCN(CCC)C(=O)c1cc(C(=O)N[C@@H](Cc2ccccc2)[C@H](O)CNC(C)(C)c2cccc(OC)c2)cc(N2CCCCS2(=O)=O)c1 [TCMDC-134674],75.74
19,COc1ccc2nccc([C@@H](O)CN3CCC(NCc4nc5c(OCc6ccccc6)cccc5[nH]4)CC3)c2c1 [TCMDC-141083],34.25
20,O=C(Nc1ccc(Cl)cc1)Nc1cccc(-c2cccc(-c3nc4ccc(F)cc4[nH]3)c2)c1 [TCMDC-133185],-67.78
21,CCOc1cc(C(=O)NCCc2ccc(Cl)c(Cl)c2)ccc1-c1nc2ccc(Cl)cc2[nH]1 [TCMDC-140905],-12.3
22,O=c1cc(NCCCNCc2scc(I)c2I)[nH]c2ccccc12 [TCMDC-140908],-12.68
23,NC(=O)c1ccccc1OCC(=O)Nc1cccc(-c2ccc(-c3nc4ccc(C(F)(F)F)cc4[nH]3)cc2)c1 [TCMDC-132132],-3.438
24,Cc1c(-c2ccc(C(=O)NC3CC(C)(C)NC(C)(C)C3)cc2)[nH]c2cc(Cl)c(Cl)cc12 [TCMDC-140975],52.66

row,SMILES,% Inhibition [%]
1,Clc1ccc(CNc2ccnc(NCCc3coc4ccccc34)n2)c(Cl)c1 [TCMDC-135113],37.58
2,O=C(Nc1ccon1)c1cc(-c2cccnc2)nc2ccc(Cl)cc12 [TCMDC-124360],-4.584
3,CC(C)C[C@@H](/C=N/N1CCOC1=O)NC(=O)[C@H](CC(C)C)NC(=O)c1ccc(OCCN2CCOCC2)cc1 [TCMDC-136170],-12.99
4,Cn1ccc(C(=O)Nc2ccc3c(c2)CN(Cc2ccc(N4CCCC4)o2)CCC3)n1 [TCMDC-134722],-3.632
5,N#Cc1ccc(C(=O)Nc2ccc(-c3cccc(CN4CCCC4)c3)cc2)cc1 [TCMDC-132668],1.206
6,CCCC(=O)Nc1ccc(Nc2nc(C)cc(N3CCCC3)n2)cc1 [TCMDC-124718],-11.42
7,C[C@@H](C(=O)N1CCOCC1)N1CC[C@H](NS(=O)(=O)c2ccc3ccnc(N)c3c2)C1=O [TCMDC-136755],0.9724
8,O=C(/C=C/c1ccccc1Cl)NC1CCC(CN2C3CCC2CC(c2c[nH]c4ccccc24)C3)CC1 (stereo not drawn) [TCMDC-139931],92.87
9,COc1ccc(Cn2c(Nc3cccc(C(F)(F)F)c3)nc3cc(C(=O)NCCN4CCCC4)ccc32)cc1Cl [TCMDC-138532],-18.24
10,Cc1cc(NC(=O)CCN2CCN(c3cccc(Cl)c3Cl)CC2)ccc1N1CCN(C(C)C)CC1 [TCMDC-136695],39.36
11,CCOc1ccc(C2CCN(CCCCNC(=O)c3ccc(NC(=O)c4ccc(Cl)cc4)cc3)CC2)c(OCC)c1 [TCMDC-138260],93.19
12,COc1cc(C(=O)N2CCOC(CCN3CCC(Cc4ccc(F)cc4)CC3)(c3ccc(Cl)c(Cl)c3)C2)cc(OC)c1OC (stereo not drawn) [TCMDC-135568],-27.28
13,COc1ccc(CN2CCCC(C(=O)c3ccc(C(F)(F)F)cc3)C2)c(O)c1 (stereo not drawn) [TCMDC-124631],43.69
14,CC(=O)c1ccc(NC(=O)CSc2nc(-c3ccccc3Cl)ns2)cc1 [TCMDC-124545],-8.871
15,Cc1cccc2nc(C(=O)Nc3nc(CN4CCC(C)CC4)cs3)cn12 [TCMDC-125340],11.88
16,Cc1cc(NN=Cc2ccc(F)cc2)c2cccc(C)c2n1 [TCMDC-142082],83.37
17,Cc1ccc(/C=C/C(=O)NCCCCCN2CCN(C(=O)Nc3ccc(Cl)c(C(F)(F)F)c3)CC2)cc1 [TCMDC-136099],10.82
18,COc1ccc(-c2cnc(N)nc2N)cc1Cl [TCMDC-137297],-3.357
19,Nc1ncc(-c2ccc(Cl)c(Cl)c2)c(N)n1 [TCMDC-138994],6.577
20,OCC1CCN(Cc2ccc(-c3ccc(-c4nc5ccc(F)cc5[nH]4)s3)cc2)CC1 [TCMDC-133127],-4.488
21,CCN(CC)CCOc1ccc(C(O)(C#CC(O)(c2ccc(OCCN(CC)CC)cc2)c2ccc([N+](=O)[O-])cc2)c2ccc([N+](=O)[O-])cc2)cc1 (stereo not drawn) [TCMDC-137201],116.9
22,Cc1ccc(NC(=O)c2ccc(Cl)cc2)cc1-c1ccc(C(=O)Nc2ccncc2)cc1 [TCMDC-133698],-1.939
23,O=c1cc(NCCCCNCc2cccc(Cl)c2)[nH]c2ccccc12 [TCMDC-139311],-48.31
24,COc1ccc(NC(=O)c2cn(-c3ccc(C(C)(C)C)cc3)nc2C)cc1N1CCN(C)CC1 [TCMDC-138689],-23.67
